{
  "source": "PubChem BioAssay AID372",
  "about": "(MTDP, 2006)",
  "note": "Hit rate of the full screen: of about 100,000 compounds, about 770 (0.77%) were called active. The entries come from a sample that favours actives as a whole. Unmarked numbers belong to inactive results. Rule as the data show it: active = inhibition above about 50%; inactive = the rest.",
  "data": [
    {"target": "Gag-Pol polyprotein (Human immunodeficiency virus type 1 group M subtype B (isolate HXB2)) (UniProt P04585)", "test": "RNase H inhibition, HIV 1 Gag Pol polyprotein, FRET biochemical assay, screening (AID 372)", "conditions": "HIV-1 RT RNase H, FRET RNA/DNA substrate fluorescence; at 10 µM; active compounds read high", "values": [
      {"smiles": "O=C(N/N=C/c1ccc(-c2ccc(Cl)cc2Cl)o1)c1ccccc1", "inhibition": "15%"},
      {"smiles": "O=C(NC(=S)Nc1cc(Cl)c(Cl)cc1Cl)c1ccc(Cl)cc1", "inhibition": "54% (active)"},
      {"smiles": "O=C1S/C(=C/c2ccc(O)c(O)c2)C(=O)N1c1ccccc1", "inhibition": "60% (active)"},
      {"smiles": "COc1cc(/C=N/n2c(-c3ccc(C)cc3)n[nH]c2=S)ccc1O", "inhibition": "8%"},
      {"smiles": "Cc1ccc2nc3c(N)c(Cl)cc4c3c(c2c1)-c1ccccc1C4=O", "inhibition": "56% (active)"},
      {"smiles": "O=C(/C=C\\c1ccc([N+](=O)[O-])cc1)Nc1ccc(N2CCOCC2)cc1", "inhibition": "7%"},
      {"smiles": "CC(C)COc1ccc(C(=O)Nc2ccc(-c3nc4ncccc4o3)cc2)cc1", "inhibition": "8%"},
      {"smiles": "CN1C(=O)C(=Cc2ccc(-c3ccc(Cl)c([N+](=O)[O-])c3)o2)C(=O)N(C)C1=S", "inhibition": "30%"},
      {"smiles": "Cc1ccc(/C=C2\\SC(=S)N(CCC(=O)Nc3cc([N+](=O)[O-])ccc3O)C2=O)cc1", "inhibition": "0%"},
      {"smiles": "CCOC(=O)c1cccc(Nc2ncnc3ccc(C)cc23)c1", "inhibition": "0%"},
      {"smiles": "O=C(Cc1ccc(Cl)cc1)Nc1ccc2oc(-c3cccc(Cl)c3)nc2c1", "inhibition": "52% (active)"},
      {"smiles": "CCOC(=O)c1c(NC(=S)NC(=O)c2ccccc2)sc2c1CC(C(C)C)OC2", "note": "(centres undefined)", "inhibition": "12%"},
      {"smiles": "COc1ccc(-c2csc(/C(C#N)=C\\Nc3cccc(Cl)c3Cl)n2)cc1OC", "inhibition": "51% (active)"},
      {"smiles": "O=[N+]([O-])c1cc(Cl)c(-c2ccco2)c(Cl)c1", "inhibition": "57% (active)"},
      {"smiles": "Cc1ccc(-n2nc3cc(C)c(NC(=O)/C=C/c4cccc([N+](=O)[O-])c4)cc3n2)cc1", "inhibition": "12%"},
      {"smiles": "CN1c2ccccc2-c2ccccc2C12C=Cc1cc(Br)cc(Br)c1O2", "note": "(centres undefined)", "inhibition": "17%"},
      {"smiles": "O=C(N1CCN(c2c(F)c(F)c(C(F)(F)F)c(F)c2F)CC1)C12CC3CC(CC(C3)C1)C2", "inhibition": "7%"},
      {"smiles": "CCc1ccc(OCCN2CCOCC2)cc1", "inhibition": "50% (active)"},
      {"smiles": "O=C1NC(=S)N/C1=C/c1ccc(-c2ccc([N+](=O)[O-])cc2Cl)o1", "inhibition": "5%"},
      {"smiles": "O=C(Nc1ccc(Cl)c(-c2nc3ccccc3o2)c1)c1ccc(Br)cc1", "inhibition": "55% (active)"},
      {"smiles": "COc1ccc(/C=C2\\SC(=S)NC2=O)c(OC)c1OC", "inhibition": "0%"},
      {"smiles": "O=C(NN1C(=O)/C(=C/c2ccc(O)cc2)SC1=S)c1ccccc1Br", "inhibition": "5%"},
      {"smiles": "COc1ccc(-c2ccccc2)cc1NCc1c2ccccc2cc2ccccc12", "inhibition": "2%"},
      {"smiles": "CCOCCOC(=O)C1=C(C)NC2=C(C(=O)CC(c3ccc(OC)cc3)C2)C1c1cccc(OC)c1OC", "note": "(centres undefined)", "inhibition": "5%"},
      {"smiles": "O=C1C=C/C(=N\\S(=O)(=O)c2ccc(Cl)cc2)C=C1Cl", "inhibition": "37%"},
      {"smiles": "CC(C)c1ccc(OCC(=O)Nc2ncc(S(=O)(=O)c3ccc([N+](=O)[O-])cc3)s2)cc1", "inhibition": "58% (active)"},
      {"smiles": "COc1ccc(C(=O)CSc2nnc(-c3ccccc3)n2-c2ccc(Cl)cc2)cc1", "inhibition": "6%"},
      {"smiles": "COc1ccccc1S(=O)(=O)CC(SC#N)c1ccccc1", "note": "(centres undefined)", "inhibition": "4%"},
      {"smiles": "O=C(/C=C/c1ccccc1)NC(=S)Nc1ccc(NC(=O)c2cccs2)cc1", "inhibition": "62% (active)"},
      {"smiles": "CCOC(=O)c1c2c(n(C)c1C)C=C(Br)C(=O)C2=O", "inhibition": "4%"},
      {"smiles": "COc1ccc(-n2nc3ccc(NC(=O)/C=C/c4ccco4)cc3n2)cc1", "inhibition": "48%"},
      {"smiles": "CC(NC(=O)CSc1ncc(-c2ccccc2)[nH]1)c1ccccc1", "note": "(centres undefined)", "inhibition": "12%"},
      {"smiles": "CCc1nnc(NC(=O)Nc2ccc(Cl)cc2)s1", "inhibition": "10%"},
      {"smiles": "COc1ccc(C(=O)N/C(=C\\c2ccc(-c3cccc([N+](=O)[O-])c3)o2)C(=O)NCc2ccncc2)cc1", "inhibition": "0%"},
      {"smiles": "CCC1CCc2c(sc(N)c2C#N)C1", "note": "(centres undefined)", "inhibition": "18%"},
      {"smiles": "COc1ccc(Cl)cc1NC(=O)c1cc(-c2ccccc2)nc2ccccc12", "inhibition": "0%"},
      {"smiles": "CC(=O)n1ccc(C(=O)Nc2ccc(Cl)c(Cl)c2)n1", "inhibition": "2%"},
      {"smiles": "CCN(CC)C(=O)c1sc(NC(=O)C(C)(C)C)c(C(=O)OC)c1C", "inhibition": "43%"},
      {"smiles": "Cc1ccc2oc(-c3cccc(NC(=O)c4ccc(-c5ccc([N+](=O)[O-])cc5)o4)c3C)nc2c1", "inhibition": "20%"},
      {"smiles": "CCCc1cc2c(-c3ccccc3)cc(=O)oc2cc1OCC(=O)O", "inhibition": "9%"},
      {"smiles": "O=C(N=NC(=O)c1ccccc1O)c1ccc(-n2c(O)c3ccccc3c2O)cc1", "inhibition": "8%"},
      {"smiles": "CC(=O)NC(c1ccccc1)C1C(=O)N(c2ccccc2)N=C1C", "note": "(centres undefined)", "inhibition": "4%"},
      {"smiles": "Clc1cccc(Cl)c1OCCCN1CCCC1", "inhibition": "7%"},
      {"smiles": "Cc1ccc(-c2nc3cc(Cl)ccc3o2)cc1NC(=O)c1cccc(Cl)c1Cl", "inhibition": "16%"},
      {"smiles": "COc1ccc(-n2nnnc2SCC(=O)Nc2c(C)cc(C)cc2C)cc1", "inhibition": "12%"},
      {"smiles": "CSc1nc(SC)c2c3c(sc2n1)CN(C)CC3", "inhibition": "0%"},
      {"smiles": "CC(=O)NCCc1c(C)n(Cc2ccccc2)c2ccccc12", "inhibition": "2%"},
      {"smiles": "COC(=O)c1c(C)oc2ccc(OS(C)(=O)=O)cc12", "inhibition": "0%"},
      {"smiles": "C[n+]1cccc(C(=O)NCCOC(=O)c2ccc(F)cc2)c1", "inhibition": "0%"},
      {"smiles": "COc1cc2ccccc2cc1C(=O)Nc1cc([N+](=O)[O-])ccc1F", "inhibition": "46%"},
      {"smiles": "COc1ccc(/C=C(\\C#N)c2nc(-c3ccc(OC)c(OC)c3)cs2)cc1O", "inhibition": "25%"},
      {"smiles": "Cc1ccccc1C(=O)NC(=S)Nc1cc(-c2nc3ccccc3o2)ccc1Cl", "inhibition": "53% (active)"},
      {"smiles": "O=C(NCCCN1CCOCC1)/C(=C/c1ccc(-c2ccc(Cl)cc2)o1)NC(=O)c1ccccc1", "inhibition": "0%"},
      {"smiles": "CCOc1ccc(N2C(=O)/C(=C/c3ccc(N(CC)CC)o3)C(=O)NC2=S)cc1", "inhibition": "21%"},
      {"smiles": "N#C/C(=C/c1cccc(Cl)c1)C(=O)Nc1cccc(Br)c1", "inhibition": "12%"},
      {"smiles": "COc1ccc(C(=O)NC(=S)Nc2ccc3nn(-c4ccccc4)nc3c2)cc1[N+](=O)[O-]", "inhibition": "56% (active)"},
      {"smiles": "Cc1ccc(C(=O)NC(=S)Nc2cc(Cl)cc(Cl)c2)cc1C", "inhibition": "50% (active)"},
      {"smiles": "O=C(COc1cccc(Cl)c1)N=Nc1c(O)[nH]c(=O)[nH]c1=O", "inhibition": "10%"},
      {"smiles": "O=C1C(=O)N(CN2CCOCC2)c2ccc(Br)cc21", "inhibition": "18%"},
      {"smiles": "N#C/C(=C\\Nc1ccc(S(=O)(=O)Nc2nccs2)cc1)c1nc(-c2ccc(-c3ccccc3)cc2)cs1", "inhibition": "16%"},
      {"smiles": "NC(=S)N=Nc1c(O)[nH]c2ccc(F)cc12", "inhibition": "9%"},
      {"smiles": "COc1ccc(/C=C/C(=O)N2c3ccc(C)cc3-c3c(ssc3=S)C2(C)C)cc1", "inhibition": "20%"},
      {"smiles": "Cc1ccc(N2NC(=O)/C(=C/c3ccc(Br)cc3)C2=O)cc1C", "inhibition": "15%"},
      {"smiles": "CCOc1ccc(C(=O)Nc2ccc(C(C)=O)cc2)cc1[N+](=O)[O-]", "inhibition": "5%"},
      {"smiles": "CC(=O)c1ccc(N2CCN(C(=O)c3cc(F)c(F)cc3Cl)CC2)c(F)c1", "inhibition": "7%"},
      {"smiles": "O=C(Nc1ccc(Br)cc1)C1C2/C=C\\CCCCC21", "note": "(centres undefined)", "inhibition": "9%"},
      {"smiles": "CCOc1ccc(C(=O)Nc2cc(Cl)cc(Cl)c2)cc1Br", "inhibition": "1%"},
      {"smiles": "O=C(N/N=C/c1ccc(O)c(O)c1)c1ccc([N+](=O)[O-])cc1", "inhibition": "51% (active)"},
      {"smiles": "Cc1ccc(NC(=O)CSc2nc3ccccc3s2)cc1C", "inhibition": "41%"},
      {"smiles": "CC1=NN(c2ccc(S(N)(=O)=O)cc2)C(=O)/C1=C\\c1cccc([N+](=O)[O-])c1", "inhibition": "12%"},
      {"smiles": "NC(=O)Cn1cc(/C=C2/C(=O)NC(=O)N(Cc3ccco3)C2=O)c2ccccc21", "inhibition": "0%"},
      {"smiles": "CCOC(=O)Cc1csc(NC(=O)COc2c(C)cccc2C)n1", "inhibition": "5%"},
      {"smiles": "COc1ccc(/C=C\\C(=O)c2c(-c3ccccc3)c3cc(C)ccc3[nH]c2=O)cc1OC", "inhibition": "18%"},
      {"smiles": "Cc1ccc(C(=O)NC(=S)Nc2ccc(Cl)cc2)cc1C", "inhibition": "3%"},
      {"smiles": "Cc1ccc(C(=O)N2N=C(c3ccc(Cl)cc3)CC2(O)C(F)(F)F)o1", "note": "(centres undefined)", "inhibition": "20%"},
      {"smiles": "O=C(O)c1ccc(C(=O)Nc2ccccc2Oc2ccccc2)c(C(=O)O)c1", "inhibition": "6%"},
      {"smiles": "CCCOC(=O)c1ccc(NC(=S)NC(=O)c2ccc(OCCC)cc2)cc1", "inhibition": "20%"},
      {"smiles": "Cc1ccc(NC(=O)C(=O)N/N=C/c2cccc(Cl)c2)cc1", "inhibition": "1%"},
      {"smiles": "COCCCNc1ccc2c3c(nc(=O)n2C)-c2ccccc2C(=O)c13", "inhibition": "50% (active)"},
      {"smiles": "CCOc1ccc(N(CC(=O)Nc2ccc(C)c(Cl)c2)S(C)(=O)=O)cc1", "inhibition": "56% (active)"},
      {"smiles": "N#C/C(=C\\Nc1ccccc1Cl)c1nc(-c2ccc(Br)cc2)cs1", "inhibition": "2%"},
      {"smiles": "O=C(O)c1ccc(-c2ccc(/C=C3/SC(=O)N(c4ccccc4)C3=O)o2)cc1", "inhibition": "15%"},
      {"smiles": "O=C1c2ccccc2-c2onc3ccc(Oc4ccccc4)c1c23", "inhibition": "2%"},
      {"smiles": "Cc1cccc(-n2sc3c(c2=S)-c2ccccc2NC3(C)C)c1C", "inhibition": "10%"},
      {"smiles": "Cn1c(=O)c(Sc2ccccc2)c(Sc2ccccc2)c2ccccc21", "inhibition": "43%"},
      {"smiles": "CCOc1ccc(N2C(=O)NC(=O)/C(=C\\c3ccc(Sc4ccccc4)o3)C2=O)cc1", "inhibition": "15%"},
      {"smiles": "Cc1ccc(-c2ccccc2)n1-c1ccc(O)c(C(=O)O)c1", "inhibition": "6%"},
      {"smiles": "CCOc1ccc(-n2nc3cc(C)c(N)cc3n2)cc1", "inhibition": "24%"},
      {"smiles": "O=C(N/N=C/c1ccc(OC2CSC2)cc1)c1ccccc1", "inhibition": "6%"},
      {"smiles": "COc1ccc(C(=O)NC(=S)Nc2ccc(-c3nc4cc(C)ccc4o3)cc2)cc1Br", "inhibition": "21%"},
      {"smiles": "O=C1NC(=Nc2ccc(O)cc2)S/C1=C/C(Cl)=C/c1ccc([N+](=O)[O-])cc1", "inhibition": "0%"},
      {"smiles": "CCCCOC(C)n1cc(Cl)c(=O)[nH]c1=O", "note": "(centres undefined)", "inhibition": "3%"},
      {"smiles": "CC(=O)Nc1ccc(N2C(=O)c3cccc4c(C(=O)c5ccccc5)ccc(c34)C2=O)cc1", "inhibition": "20%"},
      {"smiles": "CCCC1(CCC)NC(=S)N(c2nc3ccccc3s2)N1", "inhibition": "7%"},
      {"smiles": "CC(=O)ON=C1CC(C)(C)NC(C)(C)C1", "inhibition": "4%"},
      {"smiles": "COC(=O)c1ccccc1NC(=O)c1cc(=O)[nH]c2ccccc12", "inhibition": "1%"},
      {"smiles": "COc1ccccc1CC(=O)Nc1nccs1", "inhibition": "14%"},
      {"smiles": "O=C1/C(=C\\c2ccc(O)c(O)c2)SC(=S)N1Cc1ccccc1", "inhibition": "73% (active)"},
      {"smiles": "COC(=O)C1=C(C)NC(=O)/C1=C\\c1ccccc1", "inhibition": "8%"}
    ]}
  ]
}
